The source of these data is PubChem BioAssay (NCI).

Compounds without any hit were thinned out: in the full panel of roughly 79,000, 15% have a hit. Unmarked numbers belong to inactive results. Activity calls are given as the source filed them. Cut-off read from the data, not from the text of the source: active = growth inhibition above about 70%; inactive = the rest.

The assay is described as follows: NCI Yeast Anticancer Drug Screen. Data for the rad18 strain (AID 177). The following applies: S. cerevisiae rad18 mutant growth inhibition, hits give high values. How it is done:
Growth inhibition of yeast strains with defined genetic alterations is measured as a screen for potential anti-cancer activity. Selected strains with alterations in DNA damage repair or cell cycle control were exposed to compounds and growth inhibition was measured relative to vehicle treated controls. The strain used in this assay is rad18

As for `CCOC(=O)CNC(=O)c1[nH]cnc1/N=N/N(C)C`, the growth inhibition is, setting by setting: (at 1.2 µM) 0%; (at 3.7 µM) -11%; (at 11.0 µM) -13%; (at 33.0 µM) -3%; (at 100.0 µM) 98% (active).

`O=[N+]([O-])/C(C(Cl)=C(Cl)Cl)=C1/OCCS1`: the growth inhibition is 86% (active) (at 1.2 µM); 93% (active) (at 3.7 µM); 97% (active) (at 11.0 µM); 99% (active) (at 33.0 µM); 98% (active) (at 100.0 µM).

In the case of `Nc1nc(F)nc2c1ncn2C1OC(COP(=O)(O)O)C(O)C1O` (stereo not given), the growth inhibition is -2% (at 1.2 µM); -1% (at 3.7 µM); 1% (at 11.0 µM); 5% (at 33.0 µM); 19% (at 100.0 µM).

Regarding `Cc1onc(-c2ccccc2Cl)c1C1=N/C(=C/c2cc(Cl)cc(Cl)c2O)C(=O)O1`, the growth inhibition is -46% (at 1.2 µM); -50% (at 3.7 µM); -44% (at 11.0 µM); -21% (at 33.0 µM); 58% (at 100.0 µM).

In the case of `C/C=C/[P+](c1ccccc1)(c1ccccc1)c1ccccc1`, the growth inhibition is, setting by setting: (at 1.2 µM) 58%; (at 3.7 µM) 67%; (at 11.0 µM) 68%; (at 33.0 µM) 90% (active); (at 100.0 µM) 94% (active).

Consider `O=[N+]([O-])c1c(/C=N/Nc2ccccc2)oc(-c2ccc3c(c2)OCO3)c1-c1ccc2c(c1)OCO2`, for which the growth inhibition by setting is: (at 1.2 µM) -8%; (at 3.7 µM) -5%; (at 11.0 µM) 8%; (at 33.0 µM) 69%; (at 100.0 µM) 87% (active).

Consider `O=C1CC(=O)N(C2CCCCC2)C(=O)N1c1ccccc1S(=O)(=O)Oc1ccccc1`, for which the growth inhibition by setting is: (at 1.2 µM) -15%; (at 3.7 µM) -13%; (at 11.0 µM) -19%; (at 33.0 µM) -18%; (at 100.0 µM) 12%.

Regarding `C=C(CCCO)[C@@H]1CC[C@@](C)(O)[C@H]1C`, the growth inhibition is, setting by setting: (at 1.2 µM) -38%; (at 3.7 µM) -38%; (at 11.0 µM) -45%; (at 33.0 µM) -46%; (at 100.0 µM) -66%.
